Measurements from the supplement of paper PMC6555819.

What was measured:
Experiment in all cases: PBM binding z-score (relative to random genomic background probes); higher = stronger binding; sequences stand for … in GC…GCGATTGACAGCGTAGAATGAAGG
[1] = test system: FXR:RXRa (NR concentration 270 nM, RXRa partner concentration 90 nM)
In short: (§1)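 Binding z-scores were set against random background probes. The data came from custom Agilent 4×180K protein-binding microarrays carrying double-stranded probes with 34-nt variable regions, incubated 1 h with ligand-free nuclear receptor dimers. Partner-specific antibodies detected binding, and scanned fluorescence was regression-normalized.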

[2] = test system: LXRa:RXRa (NR concentration 270 nM, RXRa partner concentration 90 nM)
In short: as §1

[3] = test system: LXRa homodimer (NR concentration 270 nM)
In short: as §1

[4] = test system: LXRb:RXRa (NR concentration 270 nM, RXRa partner concentration 90 nM)
In short: as §1

[5] = test system: LXRb homodimer (NR concentration 270 nM)
In short: as §1

[6] = test system: PPARa:RXRa (NR concentration 270 nM, RXRa partner concentration 90 nM)
In short: as §1

[7] = test system: PPARg:RXRa (NR concentration 180 nM, RXRa partner concentration 90 nM)
In short: as §1

[8] = test system: PPARg:RXRa 270nM:90nM, anti-RXR (NR concentration 270 nM, RXRa partner concentration 90 nM)
In short: as §1

[9] = test system: PPARg:RXRa 30nM:10nM, anti-RXR (NR concentration 30 nM, RXRa partner concentration 10 nM)
In short: as §1

[10] = test system: PPARg:RXRa 90nM:30nM, anti-RXR (NR concentration 90 nM, RXRa partner concentration 30 nM)
In short: as §1

[11] = test system: PPARg:RXRa DBDmut IVT, anti-RXR (DBD mutation: RXRa K156A/R161A, NR concentration 270 nM, RXRa partner concentration 90 nM)
In short: as §1

[12] = test system: PPARg:RXRa IVT, anti-PPARg (NR concentration 270 nM, RXRa partner concentration 90 nM)
In short: as §1

[13] = test system: PPARg DBDmut:RXRa IVT, anti-PPARg (DBD mutation: PPARg1 K132A/R137A, NR concentration 270 nM, RXRa partner concentration 90 nM)
In short: as §1

[14] = test system: PPARg DBDmut IVT, anti-PPARg (DBD mutation: PPARg1 K132A/R137A, NR concentration 270 nM)
In short: as §1

[15] = test system: PPARg homodimer (NR concentration 180 nM)
In short: as §1

[16] = test system: PXR:RXRa (NR concentration 270 nM, RXRa partner concentration 90 nM)
In short: as §1

[17] = test system: PXR homodimer (NR concentration 270 nM)
In short: as §1

[18] = test system: RARa:RXR (NR concentration 270 nM, RXRa partner concentration 90 nM)
In short: as §1

[19] = test system: RARa homodimer (NR concentration 270 nM)
In short: as §1

[20] = test system: RARb:RXRa (NR concentration 270 nM, RXRa partner concentration 90 nM)
In short: as §1

| Sequence | PBM binding z-score [1] | PBM binding z-score [2] | PBM binding z-score [3] | PBM binding z-score [4] | PBM binding z-score [5] | PBM binding z-score [6] | PBM binding z-score [7] | PBM binding z-score [8] | PBM binding z-score [9] | PBM binding z-score [10] | PBM binding z-score [11] | PBM binding z-score [12] | PBM binding z-score [13] | PBM binding z-score [14] | PBM binding z-score [15] | PBM binding z-score [16] | PBM binding z-score [17] | PBM binding z-score [18] | PBM binding z-score [19] | PBM binding z-score [20] |
| --- | --- | --- | --- | --- | --- | --- | --- | --- | --- | --- | --- | --- | --- | --- | --- | --- | --- | --- | --- | --- |
| CAAACTAGGTCAAGGTCAAAGCCGGTTTGTGCCA | 6.25 | 5.33 | 3.23 | 4.36 | 1.05 | 6.15 | 9.26 | 8.02 | 6.18 | 7.95 | 8.75 | 8.89 | 2.59 | 0.00542 | 2.93 | 4.89 | 1.4 | 4.84 | 0.855 | 5.2 |
| CCGAGTAGGCTATGGGGCATTCAGGCAACGGTGA | -0.882 | -1.01 | -0.67 | -0.799 | -1.07 | 0.341 | 1.43 | 2.92 | 0.549 | 2.35 | 0.771 | 0.867 | -0.695 | -1.15 | -0.376 | -0.862 | -0.647 | -0.583 | -0.463 | -0.102 |
| ACTTACGGGTCAACGAGGTTATAACACGCGTATA | 7.16 | 5.41 | 1.28 | 5.13 | 1.29 | 5.9 | 5.93 | 5.54 | 2.6 | 4.07 | 3.68 | 4.21 | 3.33 | 2.76 | 4.28 | 5.81 | 4.42 | 5.84 | 2.39 | 4.37 |
| CTACCAACGTGAACAAGGTCGTTGATTACTATTC | 0.409 | 0.657 | 0.667 | 1.48 | 0.184 | 1.22 | 0.42 | 0.167 | -0.0638 | 0.0634 | 0.278 | 0.249 | 0.577 | 1.06 | 0.913 | 1.72 | 1 | 1.4 | 0.795 | 0.631 |
| TCTTGTAGATCAGCAGGTTAAGATAGCTGGCCAA | -0.0531 | 0.217 | -0.176 | 0.312 | -0.375 | 0.692 | -0.179 | 1.28 | 2.71 | 1.95 | 1.75 | 0.446 | 0.0165 | 0.121 | 0.155 | 0.31 | -0.37 | 0.429 | -0.336 | 0.168 |
| TCTGCTAGATCAACGATGGTCAGCTAATCTGCTA | -1.43 | -0.641 | -1.29 | -0.993 | -1.05 | -0.231 | -0.175 | 0.492 | 1.39 | 1.14 | 0.608 | -0.401 | -0.179 | -0.566 | -1.56 | -0.434 | -1.18 | -0.57 | -1.3 | -0.346 |
| CCTTACGGGTCACTGACAGGTTATAACATTTGGA | 5.58 | 4.49 | 0.519 | 3.76 | 0.0468 | 5.18 | 4.66 | 4.61 | 1.74 | 3.38 | 3.56 | 3.86 | 0.537 | 0.266 | 2.85 | 3.67 | 0.294 | 4.67 | 1.52 | 3.9 |
| CAAACTAGGTCACAGAGATCAAAGTCCGTGCGTA | 4.32 | 3.26 | 0.659 | 2.41 | 0.38 | 5.25 | 8.83 | 7.25 | 5.12 | 7.3 | 8.62 | 9.06 | 1.86 | 1 | 2.16 | 2.28 | 0.448 | 2.78 | 0.89 | 4.03 |
| ATCTCTAGGCAACCAAGTTCAGTGAATGCCGAAC | 0.291 | 0.227 | 0.263 | 0.113 | 0.281 | 0.303 | 0.114 | 0.0403 | -0.317 | 0.0136 | 0.769 | 0.547 | 0.416 | 0.473 | -0.0686 | 1.68 | 1.43 | 0.461 | -0.516 | 0.951 |
| AGAATGAGGTTATACATAGATCAGGGAAGAAAGT | 1.88 | 2.05 | 0.223 | 1.56 | 0.151 | 3.07 | 2.28 | 1.87 | 0.974 | 1.4 | 2.35 | 1.91 | 1.44 | 1.27 | 1.21 | 1.43 | 0.76 | 1.9 | 0.765 | 1.6 |
| TCTCGGAGGACACGAAGGTCAGAGCGTTCCAGAG | 1.4 | 1.13 | 0.0459 | 0.874 | -1.15 | 2.05 | 0.373 | 1.63 | 2.34 | 2.05 | 1.02 | 1.49 | -0.71 | -1.07 | 1 | 1.87 | 0.555 | 1.84 | -0.476 | 3.4 |
| GATACAGGGTCAGATAGAGGCCAGAGTATGGAAA | 4.95 | 3.16 | 0.138 | 3.03 | 0.456 | 4.58 | 3.32 | 3.11 | 1.18 | 2.09 | 1 | 2.53 | 1.35 | 0.368 | 2.7 | 3.26 | 0.844 | 4.13 | 0.243 | 3.97 |
| GCTGCTAGGTCAGCTTGGTCAGCTAACGGGTACG | 1.35 | 0.704 | -0.534 | 0.334 | 0.0113 | 1.22 | 0.479 | 0.718 | -0.549 | -0.0941 | 3.14 | 2.46 | -1.08 | -1.08 | 0.887 | 0.168 | -0.979 | 0.718 | -0.683 | 3.29 |
| TCTTGTAGATCAACAGGAGGTTTAGAAAGATCGA | -0.117 | -0.19 | -0.342 | 0.0269 | -0.559 | 0.152 | -0.195 | 0.953 | 2.59 | 1.93 | 1.64 | 0.449 | 0.726 | 0.199 | 0.11 | -0.0955 | -0.425 | 0.104 | -0.667 | -0.271 |
